Assay outcomes (PubChem)
ATXN viability = cell viability loss in ATXN counter-screen; Potency, µM (top dose mostly 56.7 µM), actives largely listed as cytotoxic; S2 cells (HEK-293 line with an ATXN2-luciferase reporter) viability, CellTiter-Fluor protease fluorescence, 24 h; actives 0.49% (n = 400,000); note: nearly all actives have a fitted effect of over 40% in size
HT1080NT lethal = kills 2HG-producing HT-1080-NT fibrosarcoma cells; HT-1080-NT fibrosarcoma viability, CellTiter-Glo ATP luminescence, 48 h; Potency, µM (doses to about 46.1 µM), without a hit: at the top dose activity, negative = less viability, hits mostly cytotoxic; actives 1.6% (n = 360,000);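 note: NT is the 2HG producing partner of a matched IDH1 knockdown line; 0% = DMSO-treated cells and -100% = media-only wells without cells; nearly all actives have a fitted effect of over 55% in size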
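Viability of the 2HG-overproducing fibrosarcoma line after 48 hours of compound exposure at 37 degrees C was determined by luminescence with CellTiter-Glo, and concentration-effect curves were then fitted and categorized.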
KB-V1 MDR tox = kills drug-selected multidrug resistant KB-V1 cells; KB-V1 MDR cells viability, CellTiter-Glo, 72 h; Potency, µM (top dose mostly 46.1 µM), hits mostly cytotoxic; actives 3.4% (n = 400,000); AID 1347076; note: % is set by controls: 0 for no effect and ±100 for the full control effect; nearly all actives have a fitted effect of over 60% in size
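Readout: CellTiter-Glo luminescence, 10 min after addition. Cells: KB-V1 MDR subline, 72 h at 37 degrees C with compound. Analysis: corrected, normalized data fitted to concentration-effect curves.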
KB-3-1 cytotox = KB-3-1 parental cell cytotoxicity; KB-3-1 viability, CellTiter-Glo ATP luminescence, 72 h; Potency, µM (doses to about 46.1 µM), usual class: cytotoxic; actives 1.4% (n = 400,000); AID 1347075; note: % is set by controls: 0 for no effect and ±100 for the full control effect; nearly all actives have a fitted effect of over 60% in size
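Multi-concentration cytotoxicity screen in KB-3-1 cells grown in DMEM lacking phenol red with 10% FBS. After 72 h at 37 °C with compound, ATP-dependent luminescence was recorded.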
ATXN2 expr inh = reduces ATXN2 reporter expression in HEK-293 cells. HEK-293 ATXN2-luciferase reporter, luminescence, 24 h. Potency, µM (top dose mostly 57 µM), without a hit: top-dose activity change, negative = inhibition, hits mostly inhibitors. actives 0.72% (n = 360,000). AID 1745845; note: % is set by controls: 0 for no effect and ±100 for the full control effect; nearly all actives have a fitted effect of over 55% in size
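ATXN2-luciferase reporter cells (luciferase flanked by upstream and downstream ATXN2 gene portions) were treated 24 h at 37 °C with compounds at up to 57 uM. SteadyGlo luminescence gave expression; GF-AFC fluorescence gave viability.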
HT1080 IDH1KD tx = HT-1080 IDH1 knockdown cell toxicity (counter line) | actives 2% (n = 360,000) | HT-1080 IDH1 knockdown viability, ATP luminescence, 48 h | Potency, µM (doses to about 46.1 µM), for inactives: top-dose activity, negative = toxicity, usual class: cytotoxic | AID 686971;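 note: 0% = DMSO wells and -100% = cell-free medium wells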
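Assay cells: HT-1080 with IDH1 knockdown, 750 per well, RPMI/5% FBS. Exposure: 48 h at 37 °C following 2 h pre-incubation. Read: CellTiter-Glo luminescence; fitted concentration-response, curve class assigned.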
* = called active by the depositor; i = inactive; ? = inconclusive; / = no result shown; [ ] = dose if it differs, or a comment. Compounds with a hit are over-represented: about 6.2% of the library has one in this group of screens. Calls come from the whole dose curve; as a rule, active = well fitted curve in the direction sought with a large enough effect; inconclusive = small, poorly fitted or top-dose-only effect, or another doubt; inactive = no such curve, though single readings can be large; an effect the other way counts as inactive or inconclusive. Potency is the fitted concentration of half-maximal effect.

SMILES	ATXN viability	HT1080NT lethal	KB-V1 MDR tox	KB-3-1 cytotox	ATXN2 expr inh	HT1080 IDH1KD tx
Cc1cc(NC(=O)Cn2cnc3sc(C)c(C)c3c2=O)no1	i	0%	i	i	-7%	-11%
CCOC(=O)c1c(NC(=O)/C=C/C(=O)O)sc(C)c1-c1ccc(C(C)(C)C)cc1	?	8.2µM*	?	i	-13%[11.3 µM]	5.8µM*
COc1ccccc1CN1CCC2(CCC(CNC(=O)c3ccccc3N(C)C)O2)CC1 (configuration not stated)	i	/	/	/	/	/
C[C@H]1C[C@H](O)c2ccsc2S1(=O)=O	i	/	/	/	7%	/
COC(=O)c1c(C)oc2ccc(N(C(=O)c3ccncc3)S(=O)(=O)c3ccc(C)cc3)cc12	?	2.6µM*	1.6µM*	5.2µM*	-20%	2.6µM*
O=C(COc1ccc(S(=O)(=O)NC2CCCCC2)cc1)N1CCN(c2ccc(F)cc2)CC1	?	?	?	16µM*	?	-13%
O=C(CSc1ccccc1)N/N=C/c1ccccc1O	?	?	i	i	?	8.2µM*
CC1(c2cccc3ccccc23)OC(=O)c2ccccc21 (configuration not stated)	i	-4%	18µM*	?	9%	?
COc1ccc(-c2cc(C(F)(F)F)nc(SCC(=O)N3CCCCC3C)n2)cc1OC (configuration not stated)	i	/	?	?	0%	/
CCN(CC)C(=O)CSc1nnc2nnc3cc(C)ccc3n12	i	4%	21µM*	i	-17%	-6%
Cc1nc(N2CCN(c3ccccn3)CC2)c2c(C)c(C(=O)N3CCN(c4ccccc4F)CC3)sc2n1	?	-25%	21µM*	?	?	-4%
Cc1ccc(-n2ncc3c(=O)n(CC(=O)N4CCN(C(=O)c5ccco5)CC4)cnc32)cc1	?	3%	12µM*	i	-18%	-5%
CC1(C)CC(=O)C2=C(C1)OC(N)=C(C#N)C2c1cccs1 (configuration not stated)	i	24%	i	i	-9%	5%
Cc1c(Br)c(C(=O)NCc2cc3cc(Cl)ccc3[nH]2)nn1C	i	-29%	i	i	1%	?
Cc1cc(C(=O)N/N=C/c2ccc(C)s2)n[nH]1	i	1%	i	i	29%	10%
COCCN(C(=O)c1ccccc1Oc1ccccc1)c1c(N)n(CC(C)C)c(=O)[nH]c1=O	i	-1%[9.24 µM]	i	i	5%	-2%
CCOC(=O)C1=C(C)Nc2ncnn2C1/C=C/c1ccccc1 (configuration not stated)	i	?	10µM*	?	-25%	?
CCCC(=O)NC(c1ccco1)c1cc([N+](=O)[O-])c2cccnc2c1O (configuration not stated)	i	-8%	?	?	?	-22%
O=C(CCc1nc(-c2ccc(Cl)cc2)no1)NC1CCCCC1	?	3%	?	i	-8%	19%
CCc1cccc(NC(=O)Cn2c(=O)n(Cc3ccccc3)c(=O)c3c2c2cc(OC)ccc2n3C)c1	i	/	i	i	7%	/
O=C(Nc1nnc(CC2=CCCCC2)s1)Nc1ccccc1F	i	-8%	i	i	13%	33µM*
CCN1CCCC1CNC(=O)c1ccc(Sc2ccccc2Cl)c([N+](=O)[O-])c1 (configuration not stated)	i	26µM*	i	i	7%	?
COc1cc(CNC(=O)c2cnn(-c3ncc4c(n3)-c3ccccc3CC4)c2C)cc(OC)c1OC	i	/	/	/	/	/
Cc1ccc(C(=O)CSC2=C(C#N)C(c3ccco3)C3=C(CCCC3=O)N2)cc1 (configuration not stated)	i	5µM*	8.2µM*	?	16%	5.6µM*
COC(=O)c1ccc(Nc2cc(C)nc3ccc(C)cc23)cc1	?	21µM*	?	6.5µM*	-33%	23µM*
